Data: PubChem BioAssay (NCATS)
Where “and” joins values, the source holds several entries; their conditions need not be identical. Equal entries are not always repeated. Inconclusive results are not listed. Entries that show only a call come without a potency. Some compounds were tested as several samples or in several runs, with calls that do not always agree. Values without a mark were called inactive. Calls of active or inactive are those of the source. The call rests on the fitted dose curve; in most records, active means well fitted curve in the direction sought with a large enough effect; inconclusive means small, poorly fitted or top-dose-only effect, or another doubt; inactive means no such curve, though single readings can be large; an effect the other way counts as inactive or inconclusive.

Columns and labels:
[1] = target: Cytochrome P450 3A7 (Homo sapiens) (UniProt P24462); assay: Cytochrome P450 family 3 subfamily A member 7 (CYP3A7) small molecule antagonists: luciferase biochemical qHTS assay (AID 1963596); further: nearly all actives have a fitted effect of over 40% in size
Cytochrome P450 3A7 (Homo sapiens), sequence (P24462 whole entry, looked up): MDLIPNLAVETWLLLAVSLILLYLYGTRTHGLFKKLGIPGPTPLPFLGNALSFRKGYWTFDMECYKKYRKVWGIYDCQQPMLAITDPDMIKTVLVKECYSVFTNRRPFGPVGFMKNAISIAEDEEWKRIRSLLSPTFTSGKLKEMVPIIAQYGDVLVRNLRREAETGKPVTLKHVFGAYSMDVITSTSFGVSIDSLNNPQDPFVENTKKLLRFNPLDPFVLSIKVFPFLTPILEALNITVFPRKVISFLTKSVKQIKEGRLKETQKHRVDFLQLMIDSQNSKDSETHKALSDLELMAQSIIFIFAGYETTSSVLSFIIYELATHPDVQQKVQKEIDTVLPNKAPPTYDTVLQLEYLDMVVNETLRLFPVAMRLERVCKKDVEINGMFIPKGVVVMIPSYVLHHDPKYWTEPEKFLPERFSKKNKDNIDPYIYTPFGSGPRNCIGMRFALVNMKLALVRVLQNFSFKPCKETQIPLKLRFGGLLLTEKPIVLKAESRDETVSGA
Method in brief: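 Biochemical CYP3A7 activity measured with P450-Glo system: luciferin formed from proluciferin substrate in NADPH-driven reaction (1 h, room temperature) after 10 min compound preincubation. Signal in relative luminescence units.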

[2] = Viability qHTS for spleen associated tyrosine kinase inhibitor (SYKi) naive MV4-11 cells (AID 1963823); further: nearly all actives have a fitted effect of over 40% in size; further: potency means the concentration at half of the fitted maximal effect
Method in brief: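 Cells: MV4-11, SYK inhibitor naive, 500 per well. Treatment: library compounds, 72 hr, 37 C, 5% CO2. Read-out: CellTiter-Glo luminescence after 10 min RT.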

[3] = Viability qHTS for spleen associated tyrosine kinase inhibitor (SYKi) drug resistant MV4-11 cells (AID 1963824); further: nearly all actives have a fitted effect of over 35% in size; further: potency means the concentration at half of the fitted maximal effect
Method in brief: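 CellTiter-Glo luminescence, read 10 min after reagent addition, reports viability after a 72 hr compound exposure. Cells are an MV4-11 line made resistant to SYK inhibition, seeded at 500 per well onto compound-containing plates.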

[4] = Cellular viability qHTS for adrenocortical cancer (ACC) cell line SW-13 (AID 1963989); details: SW-13 ACC cells viability, CellTiter-Glo, 48 h; activity (max response): active compounds read low;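 further: cells grown in serum-free medium with ITS supplement; nearly all actives have a fitted effect of over 65% in size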
Method in brief: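 Viability was read as CellTiter-Glo luminescence after 48 h compound treatment (up to 46 uM final) of SW-13 cells grown serum-free; titration curves were fit with a four-parameter logistic model to give IC50 and efficacy.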

[5] = Cellular viability qHTS for adrenocortical cancer (ACC) cell line NCI-H295R (AID 1963990); further: nearly all actives have a fitted effect of over 60% in size
Method in brief: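 CellTiter-Glo ATP luminescence, read 48 h after compound addition, measured viability of NCI-H295R adrenocortical cells grown serum-free with ITS. Final concentrations spanned up to 46 uM. Data normalized to DMSO and doxorubicin, fitted for IC50 and maximal response.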

For `CCN(CC)CCCC(C)Nc1ccnc2cc(Cl)ccc12` (configuration not stated), the Potency [1] was “inactive”, the Potency [2] was 8.2 µM (active) and the viability (% of control) [2] was 72.7% [at 9.25 µM]. For the same compound, the Potency [3] was 10.3 µM (active), the activity (max response) [4] was 0.695% and -16.4% and the Potency [5] was “inactive”.

For `CCOC(=O)N1CCC(NCCNC(=O)c2ccccc2C)CC1`, the Potency [1] was “inactive”, the Potency [2] was “inactive” and the Potency [3] was “inactive”.

In the case of `O=C(NCc1ccccn1)Nc1nnc(-c2ccco2)o1`, the Potency [1] is reported as “inactive”, the Potency [2] is reported as “inactive” and the Potency [3] is reported as “inactive”.

For `FC(F)(F)c1nnc2c(Sc3ccccc3)nc3ccc(Cl)cc3n12`, the Potency [1] was “inactive”, the Potency [2] was 1.46 µM (active) and the Potency [3] was 0.731 µM (active).

For `CN1CCN(c2nc(-c3ccc(C(=O)NC4(C(=O)NCC#N)CCCCC4)cc3)cs2)CC1`, the Potency [1] was “inactive”, the Potency [2] was “inactive” and the Potency [3] was “inactive”.

For `CC(NC(=O)C(O)C(C)C)C(=O)NC1C(=O)N(C)CCc2ccccc21` (configuration not stated), the Potency [1] was “inactive”, the Potency [2] was “inactive” and the Potency [3] was “inactive”.

In the case of `CCCCNC(=O)[C@@H]1Cc2ccccc2N1C(=O)[C@@H](N)CC`, the Potency [1] is reported as “inactive”, the Potency [2] is reported as “inactive” and the Potency [3] is reported as “inactive”.

For `COc1ccc(-n2c(SCC#N)nc3sc4c(c3c2=O)CCCC4)cc1`, the Potency [1] was “inactive” and the Potency [2] was “inactive”.

For `CCNC(=O)C1CC(F)(c2ccc(CN3CCCC3)c(F)c2)C1` (configuration not stated), the Potency [1] was “inactive”, the Potency [2] was “inactive” and the Potency [3] was “inactive”.

With `O=C(Nc1nnc(-c2ccc3c(c2)OCCO3)o1)C1CCCCC1` the Potency [1] was “inactive”, the Potency [2] was “inactive” and the Potency [3] was “inactive”.

In the case of `CCCCCCOC(=O)/N=C(\N)c1ccc(NCc2nc3cc(C(=O)N(CCC(=O)OCC)c4ccccn4)ccc3n2C)cc1`, the Potency [1] is reported as “inactive”, the Potency [2] is reported as 1.3 µM (active) and the Potency [3] is reported as 0.82 µM (active).

With `O=C1N(CC2CCCCN2)CCN1c1ccccc1` (configuration not stated) the Potency [1] was “inactive”, the Potency [2] was “inactive” and the Potency [3] was “inactive”.

For `Cc1cc(F)ccc1-c1nc(NCCN=C(N)NC#N)nc2c1ccc(=O)n2-c1c(F)cccc1F`, the Potency [1] was “inactive”, the Potency [2] was 14.6 µM (active) and the Potency [3] was 14.6 µM (active).

With `Nc1nc(O)c(C2=C3C(=Nc4ccccc43)C(=O)NCC2)[nH]1` the Potency [1] was “inactive” and the Potency [2] was 0.461 µM (active).

For `NC(=O)c1ccc([N+](=O)[O-])cc1Cl`, the Potency [1] was “inactive”, the Potency [2] was “inactive” and the Potency [3] was “inactive”.

For `O=C1NC(=Nc2ccccc2F)S/C1=C\c1ccc(C(=O)O)cc1`, the Potency [1] was “inactive”, the Potency [2] was “inactive” and the Potency [3] was “inactive”.

For `C[C@@H](O)[C@H](NC(=O)c1ccc(C#Cc2ccc(CN3CCOCC3)cc2)cc1)C(=O)NO`, the Potency [1] was “inactive”, the Potency [2] was 23.1 µM (active) and the Potency [3] was 23.1 µM (active).

In the case of `COc1ccc(CCCN2CCC(COC(c3ccccc3)c3ccccc3)CC2)cc1`, the Potency [1] is reported as “inactive”, the Potency [2] is reported as 10.3 µM (active) and the Potency [3] is reported as 10.3 µM (active).

With `CC(C)(C)OC(=O)N1CCC(OCc2nc(-c3ccncc3)no2)CC1` the Potency [1] was “inactive”, the Potency [2] was “inactive” and the Potency [3] was “inactive”.

For `NC(Cc1c[nH]c2ccccc12)C(=O)NC(CCC(=O)O)C(=O)O` (configuration not stated), the Potency [1] was “inactive”, the Potency [2] was 2.91 µM (active) and the Potency [3] was “inactive”.

With `CCC1(O)CC2c3cc(OC)c(OC)cc3CCN2CC1CC(C)C` (configuration not stated) the Potency [1] was “inactive”, the Potency [2] was “inactive” and the Potency [3] was “inactive”.

In the case of `CCN(CC)Cc1ccc(C(=O)N(CCc2ccccc2OC)[C@@H]2CCNC2)cc1`, the Potency [1] is reported as “inactive”, the Potency [2] is reported as 3.17 µM (active) and the Potency [3] is reported as 3.17 µM (active).

In the case of `COc1ccnc(CCc2nc3ncccc3[nH]2)c1`, the Potency [1] is reported as “inactive”, the Potency [2] is reported as “inactive” and the Potency [3] is reported as “inactive”.

In the case of `Cc1nnc(-c2ccc(-c3ccc(C(=O)Nc4ccc(O)c(N5CCN(C)CC5)c4)cc3)c(C)c2)o1`, the Potency [1] is reported as “inactive” and the Potency [2] is reported as “inactive”.

In the case of `O=C(c1ccc(Cl)c([N+](=O)[O-])c1)N1CCN(c2ccccc2F)CC1`, the Potency [1] is reported as “inactive”, the Potency [2] is reported as 23.1 µM (active) and the Potency [3] is reported as 18.4 µM (active).

With `CC[C@H]1OC(=O)C[C@@H](O)[C@H](C)[C@@H](O[C@@H]2O[C@H](C)[C@@H](O)[C@H](N(C)C)[C@H]2O)[C@@H](CCN2C[C@H](C)C[C@H](C)C2)C[C@@H](C)C(=O)/C=C/C(C)=C/[C@@H]1CO[C@@H]1O[C@H](C)[C@@H](O)[C@@H](OC)[C@H]1OC` the Potency [1] was “inactive”, the Potency [2] was “inactive” and the Potency [3] was “inactive”.

Compound `CC(C)(C)NCc1cc(Nc2ccnc3cc(Cl)ccc23)c2c(c1O)CCCC2` has an activity change, negative = inhibition [1] of -5.38% [at 11.5 µM], a viability (% of control) [2] of 90.1% [at 0.588 µM] and a viability, % of control [3] of 102% [at 0.588 µM].

For `COc1ccc(C(=O)c2ccccc2)c(O)c1`, the Potency [1] was “inactive”, the Potency [2] was “inactive” and the Potency [3] was “inactive”.

In the case of `COc1ccc(CCO[C@@H]2CCCC[C@H]2N2CC[C@@H](O)C2)cc1OC`, the Potency [1] is reported as “inactive”, the Potency [2] is reported as “inactive” and the Potency [3] is reported as “inactive”.

For `N#Cc1cc(CN2CCC(Nc3ncnc4sc(Cl)cc34)CC2)ccc1F`, the Potency [1] was “inactive” and the Potency [2] was 9.2 µM (active).

In the case of `CCN1CCN(c2cc3c(cc2F)c(=O)c(C(=O)O)cn3C2CC2)CC1`, the Potency [1] is reported as “inactive”, the Potency [2] is reported as “inactive” and the Potency [3] is reported as “inactive”.
